D3 ag: D3 dopamine receptor (human) agonism; P35462; D3R DiscoveRx beta-arrestin cells, luminescence, 90 min; max activation, %; 410,000 tested, 0.58% active; AID 652048; in the data active = max activation above about 30%; also: 0% is about no effect
Target sequence (P35462 whole entry, looked up): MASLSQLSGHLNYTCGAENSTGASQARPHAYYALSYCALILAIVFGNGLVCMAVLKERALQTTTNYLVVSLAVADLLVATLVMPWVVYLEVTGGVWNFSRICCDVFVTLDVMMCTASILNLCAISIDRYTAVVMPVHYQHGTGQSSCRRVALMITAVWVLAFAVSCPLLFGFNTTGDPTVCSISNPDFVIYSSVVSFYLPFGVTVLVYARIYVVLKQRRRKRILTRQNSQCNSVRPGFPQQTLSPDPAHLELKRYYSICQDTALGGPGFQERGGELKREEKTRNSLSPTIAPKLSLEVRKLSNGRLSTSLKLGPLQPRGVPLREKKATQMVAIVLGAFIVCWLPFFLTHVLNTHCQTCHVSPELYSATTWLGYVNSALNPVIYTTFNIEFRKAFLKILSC
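Cells at 1500/well, incubated overnight, then treated with pinned compounds (dopamine as control) for 90 min at 37 degrees C. DiscoveRx reagent added for 30 - 60 minutes at room temperature; luminescence read.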
D3 antag: antagonists of human D3 dopamine receptor. D3R cells, DiscoveRx beta-arrestin luminescence, antagonist mode; hits give low values. max response, negative = inhibition, %. 360,000 tested, 2.5% active. AID 652054; in the data active = max response below about -50%; inconclusive = no clear call, values can overlap the other calls; also: % is scaled to controls: 0 for no effect and ±100 for the full control effect
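Cells expressing the human receptor were seeded at 1500 cells/well, incubated overnight at 37 degrees C in 5% CO2, then exposed to library compounds with dopamine controls for 90 minutes at 37 degrees C before luminescent detection.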
ClpP mod: qHTS Assay for Activators of ClpP; purified B. subtilis ClpP, FRET peptide cleavage, 20 min; Potency, µM (titrated, usually from 57.5 µM), inactives show at the top dose activity change, negative = active; 340,000 tested, 1.9% active; AID 651965, 2013; active = well fitted falling curve with a large enough effect; inconclusive = small, poorly fitted or top-dose-only effect; inactive = no such curve, though single readings can be large or run the other way; also: potency is read from the fitted curve at half-maximal effect; the source files actives as falling curves though it sought activators and does not explain the sign; nearly all actives have a fitted effect of over 65% in size
Target sequence (P80244 whole entry, looked up): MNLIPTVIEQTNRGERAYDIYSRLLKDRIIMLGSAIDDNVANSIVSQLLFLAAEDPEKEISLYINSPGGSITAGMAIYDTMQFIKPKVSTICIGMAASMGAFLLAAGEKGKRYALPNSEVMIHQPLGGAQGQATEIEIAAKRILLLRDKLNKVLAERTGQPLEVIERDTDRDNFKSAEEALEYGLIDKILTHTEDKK
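Buffer: 100 mM Tris/HCl pH8, 100 mM KCl, 0.05% low protease BSA, 2.5% glycerol, 0.01% Tween-20. ClpP 10 microg/mL final; 20 min RT; delta FRET normalized to ADEP and DMSO controls.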
GLP-1R inv ag: inverse agonists of human GLP-1 receptor. Potency, µM (series often up to 38.3 µM), for the others: at the top dose activity change, negative = inhibition, usual class: inhibitors. AID 624417. P43220. 410,000 tested, 1.6% active. HEK293 GLP-1R CRE-luciferase, luminescence, 24 h; GLP-1R form is constitutively active; also: potency is read from the fitted curve at half-maximal effect; % is scaled to controls: 0 for no effect and ±100 for the full control effect; nearly all actives have a fitted effect of over 55% in size
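Constitutively active GLP-1R drives a cAMP-responsive luciferase in stably transfected HEK293 cells; test compounds are added after overnight (12 h) attachment and left 24 hr, and signal loss in luminescence marks inhibition.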
GLP-1R agonist: activates the human GLP-1 receptor; P43220; HEK293 GLP-1R CRE-luciferase, luminescence, 4-6 h; cells express a hypersensitive GLP-1R form; Potency, µM (doses to about 45.6 µM), for the others: top-dose activation, usual class: activators; 380,000 tested, 0.007% active; AID 624172; also: potency is read from the fitted curve at half-maximal effect; % of control where 0% means no effect
GLP1R cytotox: cytotoxicity counter-screen for GLP-1 receptor inverse agonists. HEK293 cAMP-luciferase reporter cells, luminescence, 24 h. AID 624418. 410,000 tested, 0.13% active. Potency, µM (series often up to 38.3 µM), for inactives: at the highest dose activity change, negative = inhibition, hits mostly inhibitors;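 also: loss of luciferase light is scored as toxicity; potency is read from the fitted curve at half-maximal effect; % is scaled to controls: 0 for no effect and ±100 for the full control effect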
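Here, cytotoxicity is scored as loss of luminescence. The MLSMR collection was tested on cells seeded in medium containing 10% Nu serum, with a 24 hr compound exposure preceded by 12 hours of culture.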
* hit, by the source's call; ? = inconclusive; / = not tested or not shown; [ ] = another dose, or the depositor's remark. Sampled rows, rich in hits. Any-hit rate of the full collection: about 5.7%. Unless noted, calls follow the shape of the dose curve; as a rule, active = well fitted curve in the direction sought with a large enough effect; inconclusive = small, poorly fitted or top-dose-only effect, or another doubt; inactive = no such curve, though single readings can be large; an effect the other way counts as inactive or inconclusive.

SMILES	D3 ag	D3 antag	ClpP mod	GLP-1R inv ag	GLP-1R agonist	GLP1R cytotox
COc1ccc2nc(NC(=O)C3CCCN3S(=O)(=O)c3ccc(C)cc3)sc2c1 (stereo not drawn)	0	-71*	-13%	?	-2%	-1%
Cc1cccc(Nc2nc(N)nc(CN3CCN(c4ccccc4F)CC3)n2)c1	1	-53*	3%	?	-2%	-4%
Cc1cccc(C(C)C)c1NC(=O)c1ccc2c(c1)CCCN2S(C)(=O)=O	-18	/	2%	4%	/	4%
Cc1ccsc1C1NC(=O)c2ccccc2N1 (stereo not drawn)	0	0	16µM*	3%	-1%	-14%
Nc1nc(-c2ccccc2)c(CCCOc2ccc(NC(=O)CBr)cc2)c(=O)[nH]1	5	5	-2%	26%	3%	10µM*
COc1ccc(Nc2nc(N3CCOCC3)nc(N3CCOCC3)n2)c(OC)c1	1	-9	-3%	10%	-3%	3%
COC(=O)[C@@]12CCCCN1[C@H](c1ccc(-c3ccc(Cl)c(Cl)c3)c(OC)c1)[C@H]1C(=O)N(C)C(=O)[C@H]12	-2	-3	1%	-6%	-2%	5%
CNCCCOc1cccc(OC(C)C)c1	-6	-13	0%	?	-3%	16%
CC1(C(=O)NS(=O)(=O)c2cccc(F)c2)CCN1C(=O)CCC1CCCC1 (stereo not drawn)	-2	-19	0%	8%	-3%	0%
Cc1ccc(NC(=O)CCN2CCCCC2)cc1	-21	-16	2%	-15%	-7%	3%
CCOc1ncccc1C(=O)Nc1ccc(OC)c(S(=O)(=O)N2CCCCC2)c1	6	9	1%	34%	15%	-1%
O=C(Nc1ccc(OC(F)(F)F)cc1)C(NS(=O)(=O)c1cccc2nsnc12)c1ccccc1 (stereo not drawn)	-11	/	1%	?	/	-24%
Fc1ccc(CN2CC[C@H]3C=CCc4cccc(c43)C2)cc1	-60	-53*	0%	?	-4%	2%
CCCCOc1ccc(-c2nnn(CCC(=O)N3CCOCC3)n2)cc1	7	-96*	-1%	-29%	-1%	-4%
O=C(c1cccs1)N1CCC(N2CCN(c3ccccc3)CC2)CC1	47*	?	-2%	-35%	1%	8%
CCOC(=O)c1c(-c2ccccc2)csc1NC(=O)/C(C#N)=C/c1ccc(OC)c(OC)c1	-5	0	1%	17%	-12%	11%
COc1ccc(/C=C/C(=O)Nc2ccccc2C(=O)NCC(c2ccc(OC)cc2)N(C)C)cc1 (stereo not drawn)	-29	-96*	-4%	?	7%	-5%
CCOC(=O)[C@@](C)(N)Cc1ccc(O)c(O)c1	2	/	/	/	0%	/
COc1ccc(C(CCN2CCCC(C)C2)c2c(OC)cc(OC)c3c(C)cc(=O)oc23)cc1 (stereo not drawn)	-67	-89*	-9%	14%	17%	?
Cc1ccc(CN2CCCN(Cc3c(F)cccc3Cl)S2(=O)=O)cc1	5	3	/	?	7%	0%
Cc1ccc2sc(C)[n+](CCCS(=O)(=O)[O-])c2c1	-10	?	/	-8%	3%	4%
CCOc1ccc(NC(=O)CCN2CCN(S(=O)(=O)c3cc(Cl)ccc3OC)CC2)cc1	5	-7	28µM*	?	4%	-14%
CN1CCN(c2ncnc3c2[nH]c2ccc(F)cc23)CC1	3	16	28µM*	-6%	4%	-5%
COc1cc(/C=C/C(=O)OCC(=O)N(CC(C)C)c2c(N)n(Cc3ccccc3)c(=O)[nH]c2=O)ccc1O	4	-1	-11%	12%	-15%	-17%
CCOC(=O)C(=CNc1cc(C)ccn1)C(=O)OCC	4	34	11%	16%	19%	13%
SMILES	D3 ag	D3 antag	ClpP mod	GLP-1R inv ag	GLP-1R agonist	GLP1R cytotox
O=C(NC1CCN(Cc2ccc(Cl)c(Cl)c2)CC1)c1ccccc1	-21	-99*	0%	11%	12%	0%
COC(=O)c1c(NC(=O)CCCOc2ccc(C)cc2)sc2c1C(C(=O)OC)CC2 (stereo not drawn)	4	/	-9%	-12%	/	0%
O=C(Nc1ccccc1)N1CCCN(c2ccc(C(F)(F)F)cc2[N+](=O)[O-])CC1	-3	-27	/	7.9µM*	3%	0%
O=C(CSc1n[nH]c(-c2cccs2)n1)N1CCN(S(=O)(=O)c2ccc3ccccc3c2)CC1	-2	-70*	-13%	-5%	-8%	-17%
O=C(Nc1ccccc1)N1N=C(c2cccs2)CC1c1cccs1 (stereo not drawn)	2	14	32µM*	?	1%	9%
Cc1ccc(C(=O)NNC(=O)C2CCN(Cc3ccc(Cl)c(Cl)c3)CC2)cc1	-31	-16	-2%	-2%	10%	6%
CCCCCCCCNc1ccccc1S(=O)(=O)NCc1ccccc1	4	-8	32µM*	?	-1%	1%
O=C(CCN1CCCCCC1)Nc1ccc2c(c1)OCCO2	-3	5	14µM*	5%	0%	2%
CC(C)(C)NC(=O)COC(=O)c1ccccc1NC(=O)c1ccco1	-1	1	/	11%	8%	-3%
Cc1nc(SCC(=O)Nc2c(C)n(C)n(-c3ccccc3)c2=O)nc(C)c1C	4	-16	-2%	4%	3%	-2%
CN(C)CCCn1c(=O)n(CCc2ccccc2)c(=O)c2c3c(sc21)CCCCC3	-21	-3	0%	?	11%	20%
Cc1ccc2c(c1)C(CCN)C(=O)N2Cc1ccccc1 (stereo not drawn)	-30	-106*	-2%	-10%	-4%	8%
COC(=O)c1sccc1S(=O)(=O)N(CC(=O)NCc1ccc(C)cc1)c1ccccc1	1	/	2%	15%	/	0%
O=C(C1CCC(Cn2c(=S)[nH]c3ccccc3c2=O)CC1)N1CCN(c2ccccc2)CC1 (stereo not drawn)	4	13	-3%	3.5µM*	-11%	-5%
CCOC(=O)C(NC(C)=O)(Nc1cccc(F)c1)C(F)(F)F (stereo not drawn)	4	31	-3%	7%	7%	8%
COc1ccc2c(C)c(CCC(=O)NCCc3ccc(OC)c(OC)c3)c(=O)oc2c1	7	/	5%	-15%	/	-15%
CCOC(=O)c1c(C)[nH]c(CCC(=O)Nc2ccc(N(CC)CC)cc2C)c1C	-6	/	-4%	?	/	14%

Compound activity as filed in PubChem BioAssay.
